# Anaer choline gr: choline-fed anaerobic bacterial growth inhibition | 0.2% of 55,000 active | calls only | Gram-negative bacterium anaerobic choline minimal medium, absorbance growth; stronger effect = lower value; call rule not given here
# Numbers without * were called inactive; i = inactive; + = active, no number; ! = a repeat was not active. Shown is part of a subset that was picked to be rich in hits.
SMILES,Anaer choline gr
CCCCC[C@H](CC(=O)NO)C(=O)N[C@H](C(=O)N1CCC[C@H]1CO)C(C)C,i
O=C(NCc1ccnc(N2CCSCC2)c1)Nc1ccc(F)cc1F,i
N#CC1=CN(c2cccc(F)c2)c2cc(F)ccc2S1(=O)=O,i
CCCCC[C@H](O)/C=C/[C@@H]1[C@@H](C/C=C/CCCC(=O)O)[C@H](O)C[C@H]1O,i
COCC1=C(C(=O)OC(C)OC(=O)OC(C)C)N2C(=O)C(NC(=O)C(=NOC)c3csc(N)n3)C2SC1 (centres undefined),i
Cc1cccc(CN2CC=C(C(=O)Nc3ccc(C)c(C)c3)CC2)c1,i
CN1CCN(CCc2ccc(Cl)c(Cl)c2)CC1,+
Cc1cccc(CN=C2Nc3ccccc3NC23CCC(C)CC3)c1 (centres undefined),i
COc1cccc(C(=O)Nc2noc3ccccc23)c1,i
CCCCC/C=C\C/C=C\C/C=C\CCCCCCC(=O)O,i
O=C1CCCc2cc(S(=O)(=O)N3CCCC(C(=O)NCc4cccnc4)C3)ccc2N1 (centres undefined),i
CCN1CCN(c2ccc(NC(=O)c3ccccc3Cl)c(C(=O)O)c2)CC1,i
COc1ccc(Cl)cc1S(=O)(=O)Nc1ccc2nncn2n1,i
COC(=O)c1cccc(NC(=NCc2ccncc2)NC(=O)c2ccc3c(c2)OCO3)c1,i
O=C(Nc1nnc(SCc2nnc(-c3ccccc3)o2)s1)c1ccccc1F,i
O=C(Nc1ccc2c(c1)OCO2)Nc1cc(NC(=O)c2ccccc2)ccc1N1CCCC1,i
COc1ccc(C2Nc3ccccc3-n3cc4c(=O)n(C)c(=O)n(C)c4c32)c(OC)c1 (centres undefined),+
CC(C)OC(=O)CCCC=CCC1C(O)CC(O)C1CCC(O)CCc1ccccc1 (centres undefined),i
Cn1c(=O)c2cn3c(c2n(C)c1=O)C(c1ccc(O)c(O)c1)Nc1ccccc1-3 (centres undefined),i
O=C(Nc1ccc(N2CCN(C3CCCCC3)CC2)cc1C(=O)O)c1ccccc1Cl,i
O=C(O)CCC/C=C/C[C@@H]1[C@@H](/C=C/[C@@H](O)COc2cccc(C(F)(F)F)c2)[C@H](O)C[C@@H]1O,i
CCOc1ccc(C(=O)N2CCCC(c3nc(-c4ccc(NC(C)=O)cc4)no3)C2)cc1OCC (centres undefined),i
CC(C)(C)c1csc(-c2csc(S(=O)(=O)Nc3ccc(F)c(Cl)c3)c2)n1,i
CCCCC[C@H](O)CC[C@H]1[C@H](O)CC(=O)[C@@H]1CCCCCCC(=O)O,+!
CC(C)c1nnc(-c2ccc(S(=O)(=O)N3CCCCC3)o2)o1,i
SMILES,Anaer choline gr
CN(C)c1ccc(NC(=O)c2ccccc2Cl)c(C(=O)O)c1,+
CCC(Sc1nc2ncccc2[nH]1)C(=O)Nc1ccc(Br)cc1 (centres undefined),i
O=C(CN1C(=O)CSc2ccc(C(=O)N3CCCC3)cc21)NCc1ccc2c(c1)OCO2,i
CSc1ccc2c(c1)N(CCC1CCCCN1C)c1ccccc1S2 (centres undefined),i
Cc1sc2cc(C(=O)N3CCC(N4CCCCC4)CC3)[nH]c2c1CN1CCCCC1,+
CCn1c(SCc2nc(-c3cccc(Cl)c3)no2)nc2cc3c(cc2c1=O)OCO3,i
CCc1cc(Cl)c(OC)c(C(=O)NC[C@@H]2CCCN2CC)c1O,+!
Cc1[nH]c(C)c(S(=O)(=O)N2CCC(C(=O)Nc3ccc(F)cc3)CC2)c1C(=O)N1CCCC1,+
Cc1cccc(NC(=NCc2ccncc2)NC(=O)c2ccc3c(c2)OCO3)c1,+
Cc1cccc(NC(=O)CN2CCN(c3cc(C(=O)O)c4cc(N)ccc4n3)CC2)c1,i
Cc1ccc(N2C(=O)N(Cc3cc(=O)n4ccccc4n3)c3ccccc3S2(=O)=O)cc1,i
O=c1[nH]cnc2c1ncn2C1O[C@H](CO)[C@@H](O)[C@H]1O (some centres undefined),i
Cc1[nH]c(C)c(S(=O)(=O)N2CCC(C(=O)Nc3ccc(F)c(Cl)c3)CC2)c1C(=O)N1CCCC1,i
O=S(=O)(NC1CCCCC1)c1ccc(-c2nnc(C3CCC3)o2)o1,i
CC(C)(O/N=C(\C(=O)N[C@@H]1C(=O)N2C(C(=O)[O-])=C(C[n+]3ccccc3)CS[C@H]12)c1csc(N)n1)C(=O)O,i
CCCn1c(=O)c2ccc(C(=O)NC(C)C)cc2n2c(=O)n(CC(=O)c3cc(C)ccc3C)nc12,i
COc1cccc(C2Nc3ccccc3-n3c(-c4ccccc4)c4c(=O)n(C)c(=O)n(C)c4c32)c1O (centres undefined),i
Cc1nc2nc(CN)nn2c(C)c1CCC(=O)Nc1cccc(Cl)c1,i
Cn1c(=O)n(-c2ccc(F)cc2)c2nc(-c3cccnc3)nc(C(N)=O)c21,i
Cc1[nH]c(C)c(S(=O)(=O)N2CCC(C(=O)Nc3ccc(Cl)cc3)CC2)c1C(=O)N1CCCC1,i
Cn1c(=O)n(C)c2cc(N3CCCC3)c(NC(=O)Nc3ccc4c(c3)OCCO4)cc21,+
O=c1nc(SCc2ccccc2Cl)c2c(n1C1CCCC1)CCC2,i
COCCNC(=O)N1CCN(Cc2nc3ccc(Cl)cc3o2)CC1,i
COc1ccccc1NC(=O)Nc1ccc(Nc2cc(N3CCCC3)nc(C)n2)cc1,i

# High-throughput results from PubChem BioAssay.
